Experimental data taken from PubChem BioAssay (NCATS).
Records with an inconclusive call do not appear. A call without a number means that no potency is given here. A number with no mark means an inactive call. The source made the active and inactive calls. Calls follow the shape of the dose curve; as a rule, active = well fitted inhibition curve with a large enough effect; inconclusive = small, poorly fitted or top-dose-only effect; inactive = flat fitted curve, though single readings scatter.

How the values were obtained:
[1] = qHTS profiling for inhibitors of Plasmodium falciparum proliferation (AID 504749); also: nearly all actives have a fitted effect of over 60% in size; settings: P. falciparum in erythrocytes, SYBR Green DNA, 72 h
Outline: (§1)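 SYBR Green fluorescence (ex 485 nm, em 535 nm) reports parasite DNA after 72 h compound exposure of infected red cells at 0.3% parasitemia, 2.5% hematocrit; signal normalized to 0.29 uM artemisinin and vehicle wells.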

3D7 = assay: as above; settings: P. falciparum in erythrocytes, SYBR Green DNA, 72 h; series mostly up to 28.7 µM
Outline: as §1

7G8 = assay: as above; settings: P. falciparum in erythrocytes, SYBR Green DNA, 72 h; series mostly up to 28.7 µM
Outline: as §1

AA1029 = assay: as above; settings: P. falciparum in erythrocytes, SYBR Green DNA, 72 h; series mostly up to 28.7 µM
Outline: as §1

[2] = at 28.7 µM (top of the series), parasite line A
[3] = at 28.7 µM (top of the series), parasite line B
[4] = at 12.8 µM (top of the series), parasite line A
[5] = at 12.8 µM (top of the series), parasite line B
Potency is read from the fitted curve at half-maximal effect.

Structure (SMILES)	activity, negative = inhibition [1, 2] [%]	activity, negative = inhibition [1, 3] [%]	Potency (3D7)	Potency (7G8)	Potency (AA1029)	activity, negative = inhibition [1, 4] [%]	activity, negative = inhibition [1, 5] [%]	Potency ([1]; parasite line A)	Potency ([1]; parasite line B)
Oc1c(Cl)cc(Cl)cc1Sc1cc(Cl)cc(Cl)c1O	-0.752	-1.75	inactive	inactive	inactive	–	–	–	–
Nc1ccc(C(=O)Nc2ccccc2N)cc1	-0.627	14.4	inactive	inactive	inactive	–	–	–	–
Cc1ccnc(NS(=O)(=O)c2ccc(N)cc2)n1	–	–	inactive	inactive	inactive	9.46	-14.9	–	–
O=C(CCN1CCC(c2ccccc2)C1)c1ccc2c(c1)OCCO2 (stereo not drawn)	10.2	1.82	inactive	inactive	inactive	–	–	–	–
Cc1cccn2c(=O)c(-c3nnn[nH]3)cnc12	7.08	2.69	inactive	inactive	inactive	–	–	–	–
CN1CCC(=C2c3ccccc3Sc3ccccc32)CC1	–	–	8.91 µM (active)	5.01 µM (active)	5.62 µM (active)	–	–	6.31 µM (active)	10 µM (active)
CCN(CC)C(=O)/C(C#N)=C/c1cc(O)c(O)c([N+](=O)[O-])c1	-3.14	-7.95	–	14.1 µM (active)	inactive	–	–	–	–
CC(=O)c1ccc2c(c1)N(CCCN1CCC(CCO)CC1)c1ccccc1S2	–	–	inactive	–	inactive	-2.26	0.0996	–	–
C[C@H]1[C@H](NC(=O)/C(=N/OC(C)(C)C(=O)O)c2csc(N)n2)C(=O)N1S(=O)(=O)O (stereo in doubt)	–	–	inactive	–	inactive	1.65	14.2	–	–
c1ccc(OCc2ccc(CCCN3CCOCC3)cc2)cc1	3.42	8.4	inactive	–	inactive	–	–	–	–
CC(=O)Oc1ccc(C(=C2CCCCC2)c2ccc(OC(C)=O)cc2)cc1	6.38	9.72	inactive	inactive	inactive	–	–	–	–
CCCCC1=NC2(CCCC2)C(=O)N1Cc1ccc(-c2ccccc2-c2nn[nH]n2)cc1	-0.908	-26.5	inactive	–	inactive	–	–	–	–
CCCCOc1ccc(C(=O)CCN2CCCCC2)cc1	–	–	inactive	inactive	inactive	2.86	-20.7	–	–
CCN1CCN(c2cc3c(cc2F)c(=O)c(C(=O)O)cn3C2CC2)CC1	-8.55	-3.41	inactive	–	inactive	–	–	–	–
C#C[C@]1(O)CC[C@H]2[C@@H]3CCc4cc(OC5CCCC5)ccc4[C@H]3CC[C@@]21C	-10.1	-11.7	inactive	–	inactive	–	–	–	–
C[C@@H](CN(C)C)CN1c2ccccc2Sc2ccccc21	–	–	inactive	–	inactive	1.53	7.77	–	–
C[C@H]1C[C@H]2[C@@H]3CCC4=CC(=O)C=C[C@]4(C)[C@@]3(Cl)[C@@H](O)C[C@]2(C)[C@@]1(O)C(=O)CO	2.21	13.1	inactive	–	inactive	–	–	–	–
CCCN1CCCC[C@H]1C(=O)Nc1c(C)cccc1C	9.76	10.7	inactive	–	inactive	–	–	–	–
CCCCCCCCCCCCCCCCOP(=O)([O-])OCC[N+](C)(C)C	-1.43	12.3	inactive	–	inactive	–	–	–	–
Nc1ccc(/C=C/c2ccc(N)cc2S(=O)(=O)O)c(S(=O)(=O)O)c1	-8.57	7.68	inactive	inactive	inactive	–	–	–	–
O=C(O)c1cc2cc(Cc3cccnc3)ccc2o1	9.24	5.6	inactive	inactive	inactive	–	–	–	–
CCC(C(=O)OCCN(CC)CC)c1ccccc1 (stereo not drawn)	-4.21	8.52	inactive	inactive	inactive	–	–	–	–
COC1=CC(=O)C[C@@H](C)[C@]12Oc1c(Cl)c(OC)cc(OC)c1C2=O	4.87	-1.47	inactive	inactive	inactive	–	–	–	–
CCN1CCCC1=O	3.13	11.2	inactive	–	inactive	–	–	–	–
C[C@H](O)C(=O)Nc1c(I)c(C(=O)NC(CO)CO)c(I)c(C(=O)NC(CO)CO)c1I	–	–	inactive	inactive	inactive	-8.8	10.5	–	–
CC(Cc1cccc(C(F)(F)F)c1)NCCOC(=O)c1ccccc1 (stereo not drawn)	15.8	6.99	inactive	8.91 µM (active)	inactive	–	–	–	–
